ChEMBL document CHEMBL3988442, “University of Dundee, Small-Polar-MMV Screening Library” (2021)
In all, about 48,000 compounds went through this assay and about 13,000 (27%) showed an effect of 50% or more. This is one part of the list.

system: Wolbachia pipientis; experiment: Anti-Wolbachia Cell-Based Screen; assay type: functional; design: scale not given: in the data most compounds retested in dose-response had high values; details: 5 µM

Row | Structure (SMILES) | Percent Effect [%]
1 | CC(C(=O)N1CCCN(c2ncccc2C#N)CC1)n1cccn1 (centres undefined) | 0.5745
2 | Cc1ccsc1CN(C)C(=O)C1CCCN(C(N)=O)C1 (centres undefined) | 8.59
3 | CCc1nc(C)sc1CN1CC[C@@](O)(C2CCOCC2)[C@H](C)C1 | 107.2
4 | O=C(Cn1cc(C(=O)O)ccc1=O)Nc1cc(F)ccc1F | -7.497
5 | CCn1ccnc1CN(C)c1cc(N(C)C)ncn1 | 12.61
6 | Cc1nn(C)c(C)c1C1CCCN1C(=O)Cc1cn2ccsc2n1 (centres undefined) | 10.74
7 | Cc1csc(CCNC(=O)c2ccc(N(C)C)c(F)c2)n1 | -10.73
8 | O=C1CC(c2ncc(-c3ccc4c(c3)OCCO4)[nH]2)CN1C1CCCC1 (centres undefined) | 12.43
9 | CC(Cn1cccn1)NCc1nc(-c2ccc3c(c2)OCO3)no1 (centres undefined) | -6.149
10 | O=C(NC1CC1)N1CCc2ccc(=O)n(Cc3cccnc3)c2CC1.O=C(O)C(F)(F)F | -14.38
11 | COCc1cc(CC2(NCc3ccccc3Cl)COC2)no1 | -15.27
12 | O=C(CN1CCOc2ccc(Cl)cc21)NCCCn1cccn1 | -8.926
13 | Cc1nn(C)c(C)c1C1CCCN1C(=O)c1cnc2n[nH]c(C)c2c1 (centres undefined) | -6.27
14 | Cc1nc(CN2CCN(C(=O)c3cc(C4CC4)on3)CC2)cs1 | -4.93
15 | Cn1ccnc1-c1cccc(NC(=O)NCC(=O)NC(C)(C)C)c1 | -2.22
16 | Cc1c(C(=O)NC2CCCC2)nnn1-c1ccccc1 | -16.4
17 | CC(C)c1nn(C)c(N(C)C)c1CNC(C)c1ccccc1F (centres undefined) | 86.76
18 | CC(C)CNC(=O)c1cc2c(s1)CCN2Cc1cccnc1 | -6.846
19 | CC(=O)N1CCCC1c1nc(C)no1 (centres undefined) | 122.1
20 | CC(=O)N(Cc1noc(C)n1)C1CCN(Cc2ccccc2C#N)C1 (centres undefined) | -0.5328
21 | O=S(=O)(CC1CCCCC1)NCc1ccc(O)nc1 | -3.814
22 | CC1c2ncc(CN3CCN(C)CC3)n2CCN1Cc1ccccn1.O=C(O)C(F)(F)F.O=C(O)C(F)(F)F.O=C(O)C(F)(F)F.O=C(O)C(F)(F)F (centres undefined) | 110.4
23 | CC(C)c1cc2c(O)nc(CSCC(=O)NCc3ccncc3)nc2s1 | 17.11
24 | Cc1cc(CC(C)Nc2ncnc3cccc(F)c23)[nH]n1 (centres undefined) | -16.45
25 | CNS(=O)(=O)Cc1ccc(CNC(=O)c2ccccn2)cc1 | 102.4

Row | Structure (SMILES) | Percent Effect [%]
26 | COc1ccc(Cc2cccc(C3CCN(C)CC3)n2)cc1 | -4.713
27 | O=C(c1ccc(Cl)c(Cl)c1)N1CCCCC1C1OCCO1 (centres undefined) | 4.358
28 | Cc1nccn1-c1cc(CNC(=O)c2ccccn2)ccn1 | -23.44
29 | Cc1nc(CNC2CCN(Cc3ccccc3)C2)sc1C (centres undefined) | -5.508
30 | COCC1c2c(cnn2CC2CCOCC2)CCN1Cc1ccoc1.O=C(O)C(F)(F)F.O=C(O)C(F)(F)F (centres undefined) | -3.551
31 | Cc1nccn1-c1ccc(C(C)NCc2cccn2C)cc1 (centres undefined) | -7.942
32 | CCc1n[nH]c(C2CN(Cc3nccn3CC)CCO2)n1 (centres undefined) | -1.514
33 | CC(NS(=O)(=O)N(C)C(C)C)C(=O)N(C)C (centres undefined) | -8.822
34 | CNC(=O)CCN1CCCCCC1c1ccc(C)o1 (centres undefined) | -114
35 | O=C(c1ccccn1)N1CCC(Oc2cccnc2)CC1 | -15.11
36 | O=C1NCCCCC1SCc1coc(-c2ccccc2)n1 (centres undefined) | -18.22
37 | CCn1cc(S(=O)(=O)NC2CCCC2)cn1 | 8.847
38 | O=C(CNc1cccc(S(=O)(=O)C(F)F)c1)NCc1ccco1 | 4.728
39 | CC(C)(C)CC(=O)Nc1ccc(S(C)(=O)=O)nc1 | 8.515
40 | CCCc1nc(N(C)CCN2CCCCCC2)c2cnn(C)c2n1 | 11.67
41 | CCN(Cc1ccccc1)C(=O)CCN1C[C@@H](C(=O)O)[C@H](C2CC2)C1 | 110.3
42 | CS(=O)(=O)N1CCCC1CS(=O)(=O)c1ccccc1 (centres undefined) | 121.3
43 | Cc1cc(CN(C)C(=O)NCC2CCS(=O)(=O)C2)no1 (centres undefined) | -10.09
44 | CN(Cc1cc(-c2ccccc2)no1)Cc1nccn1C | 8.065
45 | COCCN(C)C[C@H]1C[C@@H](CO)CN(C(=O)c2ccn(C)c(=O)c2)C1 | 96.22
46 | CC(C)COCC1CN(Cc2ccc3c(c2)OCO3)Cc2ncn(C)c21.O=C(O)C(F)(F)F.O=C(O)C(F)(F)F (centres undefined) | 29.31
47 | CCOc1cc([C@@H]2N[C@H](c3nccs3)Cc3ccsc32)ccc1OC | 100.4
48 | CN(C(=O)Cc1coc(-c2ccccc2)n1)C1(C#N)CCC1 | 4.147
49 | O=C(O)C(F)(F)F.O=C(O)C(F)(F)F.O=C(O)C(F)(F)F.c1ccc(CN2CCc3c(COCC4CC4)cncc3C2)nc1 | 97.89
50 | CS(=O)(=O)c1ncc(CN2CCCC(C(N)=O)C2)n1CC1CCCCC1 (centres undefined) | 6.801

Row | Structure (SMILES) | Percent Effect [%]
51 | CCC(=O)N1CCN(C(=O)Nc2cccc(N3CCOCC3)c2)CC1 | -13.34
52 | Cc1nc(C2CCCN(c3ncc(Br)cn3)C2)no1 (centres undefined) | -7.201
53 | CCOCC1CN(Cc2ccoc2)Cc2cn(CC3CC3)nc21 (centres undefined) | 25.6
54 | Cn1cccc1C(=O)NCc1cnc2n1CCN(C(N)=O)CC2 | -2.634
55 | COc1ccc2c(c1)nc1n2[C@@H](CNC(=O)c2cccnc2)COC1 | -6.986
56 | COc1ccc(C(C)NCc2nnc(C)s2)cc1F (centres undefined) | -18.95
57 | O=S(=O)(C1CC1)N1CC[C@]2(C[C@@H](OCC3CCOCC3)CO2)C1 | -13.41
58 | CCc1cc(N[C@H](C(N)=O)C(C)C)n2nc(C)c(C)c2n1 | -4.879
59 | Cc1cc(C(=O)N2CCC3(CC2)c2nc[nH]c2CCN3CC(C)C)no1 | -20.9
60 | FC(F)(F)CCN(Cc1ccon1)C1CCCC1 | 5.052
61 | COc1ccc(N2Cc3n[nH]c(=O)n3C2=O)cc1 | -0.5114
62 | O=C(Nc1ccccc1OC1CCOC1)c1cc[nH]n1 (centres undefined) | -3.911
63 | O=C(c1cccc(NCCO)c1)N1CCOCC1 | 0.9463
64 | Cc1nc(CN2CCN(C(=O)c3sccc3C3CC3)CC2)cs1 | -3.645
65 | CN(Cc1ccco1)c1ccc(C(=O)NCCCc2ccccn2)cn1 | -0.2765
66 | CCNC(=O)N(Cc1cccc(OC)c1)C1CCC(O)CC1 (centres undefined) | -8.682
67 | CCn1c(C2CCN(C(=O)CCc3cc(Cl)no3)CC2)nn(C)c1=O | 91.1
68 | Cc1ccc(C(=O)N2CCc3ncnc(C)c3CC2)cn1 | -9.03
69 | Cc1c(C(C)NC(=O)Nc2ccccc2F)cnn1C (centres undefined) | 3.461
70 | Cl.Cn1nc(C2CCCN(Cc3ccccc3)C2)c2nccnc21 (centres undefined) | 128.3
71 | CC(C)CCN1CCN(Cc2nc(C(C)C)no2)CC1 | -7.959
72 | CCc1nc(C2CCCN(C(=O)c3ccc4c(c3)nnn4C)C2)no1 (centres undefined) | 5.742
73 | COc1ccc(Cl)cc1NCC(=O)NCc1cccnc1OC | 108
74 | CN1N=C(C(=O)N2CCCC(CCc3cccc(F)c3)C2)CCC1=O (centres undefined) | -39.97
75 | O=S(=O)(c1ccccc1F)N1CCC(Oc2cccnn2)CC1 | -7.526

Row | Structure (SMILES) | Percent Effect [%]
76 | O=C(c1cccn1Cc1cccs1)N1CCSCC1 | 87.27
77 | O=C(c1ccn(-c2ccc(F)cc2)n1)N1CCCC(n2ccnc2)C1 (centres undefined) | 97.03
78 | Cc1cccc(S(=O)(=O)N2CCC3(CC2)CC(N(C)C)CO3)c1 (centres undefined) | -10.34
79 | CC(C)Cc1ncc2c(n1)CN(c1cc(N)nc(N)n1)C2 | 16.38
80 | Cc1noc([C@@H]2CCCN2C(=O)C2CCN(CC(N)=O)CC2)n1 | 1.357
81 | CCNC(=O)N(C)Cc1ccc(SC)c(OC)c1 | -16.12
82 | O=C(CSc1nc2c(cnn2CCO)c(=O)[nH]1)N1CCCCCC1 | -26.62
83 | CCOCc1ccc(CNC2=NCCCN2)cc1.I | 0.3337
84 | Cc1n[nH]c(C2CN(CCc3cccs3)CCO2)n1 (centres undefined) | 117.1
85 | Cn1nnc2c1CCN(Cc1ccccn1)C2COCc1ccccc1.O=C(O)C(F)(F)F.O=C(O)C(F)(F)F (centres undefined) | -46.38
86 | CSc1ccc(C(O)CNS(=O)(=O)C2CC2)cc1 (centres undefined) | 2.179
87 | Cc1ccc(N(Cc2ccco2)C(=O)CC2=NN(C)C(=O)C2)cc1 | 134.3
88 | CCCc1noc(CCC(=O)Nc2cc(C(F)(F)F)c[nH]c2=O)n1 | -8.892
89 | CCn1cc(NC(=O)c2cccc(OCC(F)(F)F)n2)cn1 | 10.55
90 | COc1c(CNCc2cccc(Cn3cncn3)c2)c(C)nn1C | 94.36
91 | CNC(=O)C1CN(C(C)C)CCN1c1nc(C)cc(C)n1 (centres undefined) | 92.65
92 | CC(=O)c1ccc(Cl)c(Cl)c1OCC(=O)NC(N)=O | 29.22
93 | COCC(=O)N1CC[C@@H](N2CCOCC2)[C@@H]1Cc1ccccc1 | -5.655
94 | CC1(C)OC(=O)N(CC(=O)N2CCC(c3ccccc3Cl)C2)C1=O (centres undefined) | 91.31
95 | Cc1cc(F)ccc1N1CCC(N2C[C@@H](C)[C@@](C)(O)C2)CC1 | -24.61
96 | Cn1nnc2c1C(COCC1CC1)CN(C(=O)Cc1ccsc1)C2 (centres undefined) | 2.514
97 | CN(C)C(=O)N1CC[C@@H](O)[C@@H]1Cc1ccccc1 | 109.4
98 | Cn1nc(CNc2ncccn2)c2c1CN(c1cnccn1)CC2 | 89.69
99 | COCCCC1CCCCN1Cc1cnn(C)c1C1CC1 (centres undefined) | 18.85
